Test results reported in PubChem BioAssay (EPA / NIEHS).
Active and inactive are the calls of the source. Rule for the calls: active = hit-call score of the fitted dose curve at least 0.9, where 1 is the maximum; inactive = score below 0.9.

Key:
[1] = APR_HepG2_CellCycleArrest_24hr: Apredica 24-hour HepG2 Assay for Cell Cycle Arrest (AID 2282905); conditions: imaging, actives raise or lower the signal;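 note: cell cycle arrest scored as ratio of 2N to 4N nuclear DNA content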
Procedure, shortened: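 After 24 h exposure at 0.39–200 uM in 0.5% DMSO, fixed cells received Hoechst 33342 staining. Imaging quantified per-nucleus DNA content; gain or loss fitted against DMSO controls.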

[2] = APR_HepG2_NuclearSize_24hr: Apredica 24-hour HepG2 Assay for Nuclear Size (AID 2282907); conditions: high-content imaging, actives raise or lower the signal
Procedure, shortened: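 Nuclear size from Hoechst 33342-stained, formaldehyde-fixed HepG2 nuclei imaged by high-content microscopy, after 24 h dosing at ten concentrations from 0.39 to 200 uM in 0.5% DMSO; gain or loss relative to DMSO baseline.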

[3] = APR_HepG2_CellLoss_24hr: Apredica 24-hour HepG2 Assay for Cell Loss (AID 2282908); conditions: high-content imaging;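 for AC50: fit in both directions so a hit may be cell loss or gain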
Procedure, shortened: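 Nuclei stained with Hoechst 33342 after formaldehyde fixation (3.7%) were imaged at 20x to count cells. Exposure lasted 24 hr, at ten concentrations from 0.39 to 200 uM in duplicate, with 0.5% v/v DMSO. Fit bidirectional, relative to DMSO.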

[4] = APR_HepG2_MicrotubuleCSK_24hr: Apredica 24-hour HepG2 Assay for Microtubule CSK Stabilty (AID 2282909); conditions: HepG2 microtubule cytoskeleton imaging, actives raise or lower the signal
Procedure, shortened: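 Fixed HepG2 cells were stained for alpha-tubulin and imaged after 24 hr exposure to ten concentrations spanning 0.39–200 uM in 0.5% DMSO. Signal change was fitted in both directions relative to DMSO; taxol was the positive control.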

[5] = APR_HepG2_MitoticArrest_24hr: Apredica 24-hour HepG2 Assay for Mitotic Arrest (AID 2282910); conditions: high-content imaging, actives raise or lower the signal
Procedure, shortened: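 HepG2, 24 hr dosing, 0.39–200 uM, 0.5% DMSO final. Formaldehyde-fixed, Triton-permeabilised, anti-phospho-histone H3 plus Hoechst. ArrayScan imaging at 20x; bidirectional fit vs DMSO baseline.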

[6] = APR_HepG2_MitoMembPot_24hr: Apredica 24-hour HepG2 Assay for Mitochondrial Membrane Potential (AID 2282911); conditions: imaging, actives raise or lower the signal
Procedure, shortened: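 Human hepatoma HepG2 cultures received ten compound concentrations up to 200 uM for 24 hr. Membrane-potential dye signal, captured by automated fluorescence microscopy, was scored for gain or loss against DMSO controls.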

[7] = APR_HepG2_MitoMass_24hr: Apredica 24-hour HepG2 Assay for Mitochondrial Mass (AID 2282912); conditions: high-content imaging, actives raise or lower the signal
Procedure, shortened: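 Endpoint is MitoTracker Red CMXRos (250 nM, 30 min, pre-fixation) intensity from 20x high-content imaging, nuclei located by Hoechst. Human HepG2 cells received ten concentrations from 0.39 to 200 uM in 0.5% DMSO for 24 hr, duplicate wells. Bidirectional fit relative to DMSO.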

[8] = APR_HepG2_CellCycleArrest_72hr: Apredica 72-hour HepG2 Assay for Cell Cycle Arrest (AID 2282914); conditions: high-content imaging, actives raise or lower the signal
Procedure, shortened: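 Cell cycle arrest in HepG2 was scored from nuclear DNA content after 72 hr compound treatment (0.39–200 uM). Activity, either gain or loss, was fitted against the DMSO baseline.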

[9] = APR_HepG2_CellLoss_72hr: Apredica 72-hour HepG2 Assay for Cell Loss (AID 2282915); conditions: high-content imaging
Procedure, shortened: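 HepG2 cells exposed 72 h to compound at 0.39–200 uM (10 concentrations, duplicate) in 0.5% DMSO. Fixed with 3.7% formaldehyde and Hoechst 33342-stained. Imaged at 20x; nuclear count gives cell number, fitted bidirectionally versus DMSO.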

[10] = APR_HepG2_P-H2AX_72hr: Apredica 72-hour HepG2 Assay for H2AX Phosphorylation (AID 2282916); conditions: imaging, actives raise or lower the signal;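 note: phospho-histone H2A.x immunostain intensity per cell marking DNA damage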
Procedure, shortened: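 Phospho-histone H2A.x immunofluorescence, multiplexed with Hoechst and c-Jun, quantified by high-content imaging. Compounds applied to HepG2 for 72 h across ten concentrations (0.39–200 uM, 0.5% DMSO), in duplicate; DMSO baseline.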

[11] = APR_HepG2_MitoMembPot_72hr: Apredica 72-hour HepG2 Assay for Mitochondrial Membrane Potential (AID 2282917); conditions: imaging, actives raise or lower the signal
Procedure, shortened: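 HepG2 cells dosed 72 hr with compound at 0.39–200 uM in duplicate, 0.5% v/v DMSO final. Mitochondria stained with 250 nM MitoTracker Red CMXRos for 30 min before formaldehyde fixation, imaged by high-content fluorescence; bidirectional fit versus DMSO.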

[12] = APR_HepG2_MitoticArrest_72hr: Apredica 72-hour HepG2 Assay for Mitotic Arrest (AID 2282918); conditions: high-content imaging, actives raise or lower the signal
Procedure, shortened: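 Mitotic arrest in HepG2 is scored from phospho-histone H3 staining after 72 hr dosing across 0.39–200 uM, with DMSO at 0.5% v/v. Nuclei are identified by Hoechst 33342 and fluorescence intensity is quantified per cell.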

[13] = APR_HepG2_MicrotubuleCSK_72hr: Apredica 72-hour HepG2 Assay for Microtubule CSK Stabilty (AID 2282919); conditions: HepG2 microtubule cytoskeleton, high-content imaging, actives raise or lower the signal
Procedure, shortened: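 HepG2, 72 hr cmpd exposure, 0.39–200 uM (10 pts, duplicate), 0.5% DMSO. 3.7% formaldehyde fix, 0.5% Triton perm, anti-alpha-tubulin/Cy5 plus Hoechst. HCS fluorescence intensity; bidirectional fit vs DMSO baseline; taxol as positive control.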

[14] = APR_HepG2_P-H2AX_24hr: Apredica 24-hour HepG2 Assay for H2AX Phosphorylation (AID 2282920); conditions: high-content imaging, actives raise or lower the signal
Procedure, shortened: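 Signal comes from a FITC-labeled secondary detecting phospho-histone H2A.x in fixed HepG2 cells, quantified by automated imaging at 20x. Dosing ran 24 hr across 0.39–200 uM with 0.5% v/v DMSO.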

[15] = APR_HepG2_StressKinase_72hr: Apredica 72-hour HepG2 Assay for Stress Kinase (AID 2282921); conditions: HepG2 stress kinase (phospho-c-Jun) imaging, actives raise or lower the signal
Procedure, shortened: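 Stress kinase signal is phospho-c-Jun immunofluorescence (1:500 primary, Cy3 secondary) in fixed, permeabilized human HepG2 cells imaged at 20x. Exposure lasted 72 hr over ten concentrations from 0.39 to 200 uM, 0.5% DMSO, in duplicate. Bidirectional fit versus DMSO.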

[16] = APR_HepG2_StressKinase_24hr: Apredica 24-hour HepG2 Assay for Stress Kinase (AID 2282922); conditions: HepG2 stress kinase (phospho-c-Jun) imaging, actives raise or lower the signal
Procedure, shortened: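 Read-out: phospho-c-Jun immunofluorescence (Cy3 secondary) quantified by high-content imaging at 20x, nuclei defined by Hoechst 33342. Human HepG2 liver cells dosed 24 hr, 0.39–200 uM, DMSO 0.5% v/v; gain or loss of signal fitted relative to DMSO.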

[17] = APR_HepG2_NuclearSize_72hr: Apredica 72-hour HepG2 Assay for Nuclear Size (AID 2282925); conditions: high-content imaging, actives raise or lower the signal
Procedure, shortened: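 Read-out: nuclear diameter from Hoechst 33342 images (ArrayScan, 20x, six fields/well), via cell-cycle image analysis. HepG2 were dosed 0.39–200 uM for 72 hr in 0.5% DMSO. Bidirectional fit relative to DMSO.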

[18] = APR_HepG2_p53Act_24hr: Apredica 24-hour HepG2 Assay for p53 Activation (AID 2282913); conditions: high-content imaging, actives raise or lower the signal;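 note: p53 protein immunofluorescence averaged per cell in HepG2 with Hoechst nuclei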
Procedure, shortened: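 Automated fluorescence imaging quantifies p53 immunostaining in HepG2 cells after a 24 hr exposure (0.39–200 uM, duplicate, 0.5% DMSO). Nuclei are located by Hoechst 33342 staining.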

[19] = APR_HepG2_MitoMass_72hr: Apredica 72-hour HepG2 Assay for Mitochondrial Mass (AID 2282924); conditions: high-content imaging, actives raise or lower the signal;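 note: MitoTracker Red CMXRos stain intensity per cell imaged as mitochondrial mass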
Procedure, shortened: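 Read-out: MitoTracker Red fluorescence intensity from automated imaging (20x, six fields per well) in human HepG2 liver cells. Dosing ran 72 hr, 0.39–200 uM, 0.5% DMSO; bidirectional curve fitting versus DMSO baseline.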

[20] = APR_HepG2_p53Act_72hr: Apredica 72-hour HepG2 Assay for p53 Activation (AID 2282923); conditions: high-content imaging, actives raise or lower the signal;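 note: average cellular p53 protein immunofluorescence intensity in HepG2 cells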
Procedure, shortened: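 After 72 h with compound (ten points, 0.39 to 200 uM, final DMSO 0.5% v/v), fixed HepG2 cells were labelled with sheep anti-p53 and Hoechst 33342 and imaged; gain or loss versus DMSO scored.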

Measured: AC50

CCOC(=O)[C@]1(c2ccccc2)Oc2ccccc2[C@@H]1N
inactive: [1] | [2] | [6] | [8] | [11] | [13] | [16] | [17]
active: [3] 86.7 µM | [4] 112 µM | [5] 111 µM | [7] 107 µM | [9] 116 µM | [10] 112 µM | [12] 90.8 µM | [14] 120 µM | [15] 109 µM

Nc1ccc(Oc2ccc(N)cc2)cc1
inactive: [1] | [3] | [4] | [5] | [6] | [7] | [18] | [8] | [9] | [10] | [11] | [12] | [13] | [14] | [15] | [16] | [17]

CNC(=O)Oc1cccc2c1OC(C)(C)C2
inactive: [1] | [3] | [4] | [5] | [6] | [7] | [18] | [8] | [9] | [10] | [11] | [12] | [13] | [14] | [16] | [17]

c1ccc(C2CO2)cc1 (configuration not stated)
inactive: [1] | [3] | [4] | [5] | [6] | [7] | [18] | [8] | [9] | [10] | [11] | [12] | [13] | [14] | [15] | [16] | [19] | [17]

CCCCCCCCOC(=O)c1ccc(C(=O)OCCCCCCCC)c(C(=O)OCCCCCCCC)c1
inactive: [1] | [3] | [4] | [5] | [6] | [7] | [18] | [8] | [9] | [10] | [11] | [12] | [13] | [14] | [15] | [16] | [19] | [17]

N#CC(Br)Br
inactive: [1] | [6] | [8] | [11] | [13] | [15] | [16] | [17]
active: [3] 115 µM | [4] 169 µM | [5] 45.4 µM | [7] 86.6 µM | [9] 96.9 µM | [10] 96.9 µM | [12] 73.6 µM | [14] 88.8 µM

O=C(Nc1ccccc1)c1ccccc1I
active: [1] 49.7 µM | [9] 61.8 µM
inactive: [3] | [4] | [5] | [6] | [7] | [8] | [10] | [11] | [12] | [13] | [14] | [16] | [19] | [17]

Clc1ccccc1Cl
inactive: [1] | [3] | [4] | [5] | [6] | [7] | [8] | [9] | [10] | [11] | [12] | [13] | [14] | [16] | [19] | [17]

C1=Cc2cccc3cccc1c23
inactive: [1] | [3] | [4] | [5] | [6] | [7] | [18] | [8] | [9] | [10] | [11] | [12] | [13] | [14] | [15] | [16] | [19] | [17]

CCN(CC)N=O
inactive: [1] | [3] | [4] | [5] | [6] | [7] | [18] | [8] | [9] | [10] | [11] | [12] | [13] | [14] | [16] | [19] | [17]

Clc1ccc(Cl)c(Cl)c1
inactive: [1] | [3] | [4] | [5] | [6] | [7] | [18] | [8] | [9] | [10] | [11] | [12] | [13] | [14] | [15] | [16] | [17]

O=P(OCCCl)(OCCCl)OCCCl
inactive: [1] | [3] | [4] | [5] | [6] | [7] | [18] | [8] | [9] | [10] | [14] | [15] | [16] | [20] | [17]

Clc1ccc(C(c2ccc(Cl)cc2)C(Cl)(Cl)Cl)cc1
active: [3] 57.9 µM | [5] 50.1 µM | [6] 30.3 µM | [7] 44.4 µM | [18] 54.7 µM | [9] 50.5 µM | [10] 50.2 µM | [11] 30.4 µM | [12] 42.6 µM | [14] 50.5 µM | [16] 51.9 µM
inactive: [1] | [4] | [8] | [13] | [20] | [17]

Cc1ccc(N)cc1
inactive: [1] | [3] | [4] | [5] | [6] | [7] | [18] | [8] | [9] | [10] | [11] | [12] | [13] | [14] | [15] | [16] | [19] | [17]

CN(C)C(=O)Nc1ccc(Cl)cc1
inactive: [1] | [3] | [4] | [5] | [6] | [7] | [18] | [8] | [9] | [10] | [11] | [12] | [13] | [14] | [16] | [17]
